Measurements reported in the supplement of paper PMC3342239.
Counter-ions that a name gives are not always drawn.

Test system: Saccharomyces cerevisiae
Assay: fraction of cells in G1 phase (DNA content, flow cytometry); higher = more cells with unreplicated DNA (G1 delay)
Details: temperature: 30 C; YPD; JTY2953 pdr5 snq2 (sensitized); drug added to: cultures diluted from stationary phase; 6-7 h
Summary of the method: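 Library drugs were added to S. cerevisiae in YPD at 30°C, with fixation after 6–7 h for sensitized JTY2953 diluted 1∶200 from overnight and given a final 20 µg/ml, 6 h for dividing JTY2953, and 4.33 h for BY4741. Ethanol-fixed cells stained with SYTOX Green were read by flow cytometry, 10,000 events each. The G1 fraction is the ratio of the Dean-Jett-Fox G1 peak area to the G1 plus G2/M areas.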

Q: Which “fraction of cells in G1 phase” value does the source give for `C#C[C@]1(O)CC[C@H]2[C@@H]3[C@H](C)CC4=C(CCC(=O)C4)[C@H]3CC[C@@]21C` [Tibolone] (64.009 µM) here?
A: Its value is 0.56.

Q: For `COc1c(C)c2c(c(O)c1C/C=C(\C)CCC(=O)O)C(=O)OC2` [Mycophenolic acid] (62.4326 µM), which “fraction of cells in G1 phase” value is on record?
A: The value was 0.54.

Q: Which “fraction of cells in G1 phase” value does the source give for `CO/N=C(\C(=O)N[C@@H]1C(=O)N2C(C(=O)[O-])=C(C[N+]3(C)CCCC3)CS[C@H]12)c1csc(N)n1` [Cefepime] (41.6174 µM) here?
A: The value was 0.504.

Q: `CN1CCN(c2c(F)cc3c(=O)c(C(=O)O)cn4c3c2SCC4)CC1` [Rufloxacin] (55.0337 µM) was tested. Which “fraction of cells in G1 phase” value did it give?
A: The value was 0.466.

Q: `COc1ccc2[nH]cc(CCNC(C)=O)c2c1` [Melatonin] (86.1012 µM) was tested. Which “fraction of cells in G1 phase” value did it give?
A: Its value is 0.529.

Q: `CN(C)CCOC(c1ccccc1)c1ccccc1` [Diphenhydramine HCl] (78.3199 µM) was tested. Which “fraction of cells in G1 phase” value did it give?
A: Its value is 0.446.

Q: Which “fraction of cells in G1 phase” value does the source give for `COc1ccc2[nH]c([S+]([O-])Cc3ncc(C)c(OC)c3C)nc2n1` (stereo not drawn) [Tenatoprazole] (57.7349 µM) here?
A: Its value is 0.486.

Q: How did the “fraction of cells in G1 phase” value turn out when `C[C@]12C=CC(=O)C=C1CC[C@@H]1[C@@H]2[C@@H](O)C[C@@]2(C)[C@H]1CC[C@]2(O)C(=O)CO` [Prednisolone] (55.4855 µM) was run?
A: Its value is 0.466.

Q: `Nc1ccn([C@@H]2O[C@H](CO)[C@@H](O)[C@@H]2O)c(=O)n1` [Cytarabine] (82.2297 µM) was tested. Which “fraction of cells in G1 phase” value did it give?
A: The value was 0.477.

Q: For `NS(=O)(=O)c1cc2c(cc1Cl)NC(C(Cl)Cl)NS2(=O)=O` (stereo not drawn) [Trichloromethiazide] (52.5406 µM), which “fraction of cells in G1 phase” value is on record?
A: Its value is 0.494.

Q: Which “fraction of cells in G1 phase” value does the source give for `Nc1nc(N)nc(-c2cc(Cl)ccc2Cl)n1` [Irsogladine maleate] (78.0958 µM) here?
A: The value was 0.471.

Q: With `COC(=O)Nc1nc2cc(Sc3ccccc3)ccc2[nH]1` [Fenbendazole] (66.8106 µM) as the compound, how does the “fraction of cells in G1 phase” value read?
A: The value was 0.421.

Q: For `Clc1ccc2nsnc2c1NC1=NCCN1` [Tizanidine HCl] (78.8287 µM), which “fraction of cells in G1 phase” value is on record?
A: The value was 0.504.

Q: For `COc1cc(NS(=O)(=O)c2ccc(N)cc2)nc(OC)n1` [Sulfadimethoxine] (64.4467 µM), which “fraction of cells in G1 phase” value is on record?
A: Its value is 0.48.

Q: `CC1(C)S[C@@H]2[C@H](NC(=O)[C@H](N)c3ccccc3)C(=O)N2[C@H]1C(=O)O` [Ampicillin trihydrate] (57.2391 µM) was tested. Which “fraction of cells in G1 phase” value did it give?
A: The value was 0.497.

Q: For `CC(N)C12CC3CC(CC(C3)C1)C2` (stereo not drawn) [Rimantadine HCl] (111.54 µM), which “fraction of cells in G1 phase” value is on record?
A: Its value is 0.484.

Q: `C/C=C/c1ccc(OC)cc1` [Anethole, trans-] (134.947 µM) was tested. Which “fraction of cells in G1 phase” value did it give?
A: Its value is 0.525.

Q: How did the “fraction of cells in G1 phase” value turn out when `CC1=C(C)C(=O)C(CCCCC#CCCCC#CCO)=C(C)C1=O` [Docebenone] (61.2671 µM) was run?
A: The value was 0.552.

Q: Which “fraction of cells in G1 phase” value does the source give for `COc1ccc(Cl)cc1C(=O)NCCc1ccc(S(=O)(=O)NC(=O)NC2CCCCC2)cc1` [Glyburide] (40.4847 µM) here?
A: Its value is 0.531.

Q: `CN1[C@@H](CC(=O)c2ccccc2)CCC[C@H]1C[C@H](O)c1ccccc1` [Lobeline] (59.2652 µM) was tested. Which “fraction of cells in G1 phase” value did it give?
A: Its value is 0.525.

Q: `CCN(CC)CCNC(=O)c1cc(Cl)c(N)cc1OC` [Metoclopramide HCl] (66.7104 µM) was tested. Which “fraction of cells in G1 phase” value did it give?
A: The value was 0.493.

Q: Which “fraction of cells in G1 phase” value does the source give for `C[C@H](CCC(=O)NCCS(=O)(=O)O)[C@H]1CC[C@H]2[C@@H]3[C@H](O)C[C@@H]4C[C@H](O)CC[C@]4(C)[C@H]3C[C@H](O)[C@]12C` [Taurocholic acid, sodium salt hydrate] (38.7811 µM) here?
A: The value was 0.491.

Q: `CCn1cc(C(=O)O)c(=O)c2cc(F)c(N3CCN(C)CC3)cc21` [Pefloxacine mesylate] (59.9942 µM) was tested. Which “fraction of cells in G1 phase” value did it give?
A: The value was 0.465.

Q: Which “fraction of cells in G1 phase” value does the source give for `C[C@H]1[C@H](NC(=O)/C(=N\OC(C)(C)C(=O)O)c2csc(N)n2)C(=O)N1S(=O)(=O)O` [Aztreonam] (45.9309 µM) here?
A: Its value is 0.489.

Q: How did the “fraction of cells in G1 phase” value turn out when `Cc1c(O)cccc1C(=O)N[C@@H](CSc1ccccc1)[C@H](O)CN1C[C@H]2CCCC[C@H]2C[C@H]1C(=O)NC(C)(C)C` [Nelfinavir Mesylate] (30.1249 µM) was run?
A: The value was 0.487.

Q: `CCCCCOC(=O)Nc1nc(=O)n([C@@H]2O[C@H](C)[C@@H](O)[C@H]2O)cc1F` [Capecitabine] (55.6483 µM) was tested. Which “fraction of cells in G1 phase” value did it give?
A: The value was 0.442.

Q: With `CC1(C)S[C@@H]2[C@H](NC(=O)[C@H](N)c3ccc(O)cc3)C(=O)N2[C@H]1C(=O)O` [Amoxicillin] (54.7345 µM) as the compound, how does the “fraction of cells in G1 phase” value read?
A: The value was 0.457.

Q: With `CC(C)NNC(=O)c1ccncc1` [Iproniazid] (111.593 µM) as the compound, how does the “fraction of cells in G1 phase” value read?
A: Its value is 0.47.

Q: For `N=C(N)NC(=O)Cc1c(Cl)cccc1Cl` [Guanfacine HCl] (70.7818 µM), which “fraction of cells in G1 phase” value is on record?
A: The value was 0.495.

Q: For `Clc1ccc2c(c1)C(N1CCNCC1)=Nc1ccccc1O2` [Amoxapine] (63.737 µM), which “fraction of cells in G1 phase” value is on record?
A: The value was 0.581.

Q: `CCOC(=O)C1=C[C@]2(CC)CCCN3CCc4c(n1c1ccccc41)[C@@H]32` [Vinpocetine] (57.0671 µM) was tested. Which “fraction of cells in G1 phase” value did it give?
A: The value was 0.439.

Q: For `CCC(NC(C)C)C(O)c1ccc(O)c2[nH]c(=O)ccc12` (stereo not drawn) [Procaterol hcl] (68.8787 µM), which “fraction of cells in G1 phase” value is on record?
A: Its value is 0.526.

Q: With `CC#CCC(C)[C@H](O)/C=C/[C@@H]1[C@H]2C/C(=C/CCCC(=O)O)C[C@H]2C[C@H]1O` (stereo partly drawn) [Iloprost] (55.4788 µM) as the compound, how does the “fraction of cells in G1 phase” value read?
A: Its value is 0.481.

Q: With `Nc1c(Br)cc(Br)cc1CN[C@H]1CC[C@H](O)CC1` [Ambroxol] (52.8948 µM) as the compound, how does the “fraction of cells in G1 phase” value read?
A: The value was 0.529.

Q: Which “fraction of cells in G1 phase” value does the source give for `CN(C)CCCSc1ccccc1NC(=O)/C=C/c1ccccc1` [Cinanserin] (58.7387 µM) here?
A: Its value is 0.456.

Q: With `CCn1cc(C(=O)O)c(=O)c2cc(F)c(N3CCNCC3)nc21` [Enoxacin] (62.4364 µM) as the compound, how does the “fraction of cells in G1 phase” value read?
A: The value was 0.512.

Q: With `Nc1ccc(O)c(C(=O)O)c1` [5-aminosalicylic acid] (130.601 µM) as the compound, how does the “fraction of cells in G1 phase” value read?
A: The value was 0.48.

Q: How did the “fraction of cells in G1 phase” value turn out when `CC1COc2c(N3CCN(C)CC3)c(F)cc3c(=O)c(C(=O)O)cn1c23` (stereo not drawn) [Ofloxacin] (55.344 µM) was run?
A: Its value is 0.505.
